Test [1] can be described thus: compounds binding Alexa647 anti-His antibody – biochemical, small-molecule microarray, 635 nm fluorescence, artefact control for SMM control protein annotation, primary screen (AID 1128).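 Also: score merges feature fluorescence with signal-to-noise for each printed compound spot.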 The note with it: higher = more signal.
Test [2] concerns Human papillomavirus type 1a E7 protein (residues 1-88). Put plainly: HPV1a E7 small-molecule binders, primary screen, biochemical, small-molecule microarray, residues 1-88, 635 nm (AID 1129). The note with it: small-molecule microarray binding, fluorescence 635 nm; higher = more signal.
Test [3] concerns the target Focal adhesion kinase 1 (Homo sapiens) (UniProt Q05397). Description: PTK2 protein binding on printed compound slides – biochemical, small-molecule microarray, 635/667 nm fluorescence, BSA, DTT, primary screen (AID 1130).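 Also: composite of spot emission at 667 nm and signal to noise over triplicate slides.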 The note with it: 635 nm fluorescence, higher = more signal.
In test [4] the test system is Fibrinogen (Alexa647-labelled). Put plainly: Alexa647-fibrinogen binding to printed small molecules – biochemical, small-molecule microarray, 635/667 nm fluorescence, artefact control for SMM control-protein annotation, profiling panel (AID 1131).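 Also: z-score merges 667 nm fluorescence with per-spot signal-to-noise over triplicate slides.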 The note with it: fibrinogen-A647 binding fluorescence, higher = more signal.
Test [5] deals with Follistatin (Homo sapiens) (UniProt P19883). Description: FST protein binding to printed compounds – biochemical, small-molecule microarray, 635/667 nm fluorescence, primary screen (AID 1132). Conditions: 635 nm fluorescence, higher = more signal.
The target in test [6] is Fibroblast growth factor 2 (Homo sapiens) (UniProt P09038). Put plainly: basic fibroblast growth factor binding to printed compounds – biochemical, small-molecule microarray, 635/667 nm fluorescence, primary screen (AID 1133). Conditions: FGF2, fluorescence 635/667, higher = more signal.
The nature of test [7]: JC-1 mitochondrial potential readout, lung cancer cells – cell-based, A549, JC-1 fluorescence, basal, 24 h, 100 nL, profiling panel (AID 1138).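 Also: A549 lung adenocarcinoma cells under basal conditions with no added stimulus; test concentration not given here.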 The note with it: higher = more signal.
A further test has as its system Lefty1. Description: Lefty1 protein binding to printed compounds – biochemical, small-molecule microarray, 635/667 nm fluorescence, primary screen (AID 1139). Conditions: fluorescence 635/667, higher = more signal.
Test [8] concerns wheat germ agglutinin (Triticum aestivum), Alexa647-labelled. Description: Alexa647-WGA lectin binding to printed small molecules – biochemical, small-molecule microarray, 635/667 nm fluorescence, artefact control for SMM control-protein annotation, profiling panel (AID 1140).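 Also: score merges 667 nm feature emission with signal to noise over triplicate slides.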 The note with it: WGA-A647 binding, 635 nm fluorescence, higher = more signal.
The target of test [9] is Luciferin 4-monooxygenase (Photinus pyralis) (UniProt P08659). Put plainly: inhibition of purified Photinus pyralis luciferase – biochemical, luminescence, purified enzyme, 2006 set, primary screen (AID 1141).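 Also: cell-free assay with purified firefly luciferase at 100 ng per well in PBS; test concentration not given here.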 Conditions: purified firefly luciferase, SteadyGlo luminescence, 30 min; higher = more signal, called active from +8 up or from −8 down.
Test [10] relates to Wnt5a (protein binding on small-molecule microarray). Description: small molecules binding Wnt5a protein – biophysical, small-molecule microarray, 635/667 nm fluorescence, primary screen (AID 1142).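 Also: fluorescence read at 667 nm with signal to noise per printed feature.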 The note with it: 635 nm fluorescence, higher = more signal.
Test [11] is described as follows: ATP-based viability of Huh7 replicon cells – cell-based, CellTiter-Glo luminescence, basal, 48 h, cytotoxicity control for HCV replication inhibitor project, primary screen (AID 1143).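 Also: Huh7 hepatoma cells carrying a hepatitis C replication reporter with no stimulus; test concentration not given here.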 The note with it: higher = more signal, called active from +8 up or from −8 down.
A short description of test [12]: Pseudomonas biofilm growth suppression – PAO1 strain, BacTiter-Glo luminescence, LB-PBS, primary screen (AID 1144). The note with it: P. aeruginosa PAO1 biofilm, 12 h, higher = more signal.
A short description of test [13]: basal CRE-LacZ reporter activity in PC12 – cell-based, unstimulated, primary screen (AID 1145). The note with it: no forskolin, luminescence, 4.5 h, higher = more signal, called active from +8 up or from −8 down.
A short description of test [14]: forskolin-driven CRE-LacZ activity in PC12 – cell-based, CRE-LacZ reporter, forskolin-stimulated, primary screen (AID 1146).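 Also: PC12 cells with 6xCRE LacZ reporter stimulated by forskolin 10 µM; beta-galactosidase reporter signal reflecting CREB driven transcription.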 Conditions: luminescence, 4.5 h, higher = more signal, called active from +8 up or from −8 down.
Test [15] has as its target Streptavidin (Streptomyces avidinii) (UniProt P22629). Description: compounds binding control protein streptavidin – biophysical, small-molecule microarray, 635/667 nm fluorescence, artefact control for SMM compound annotation, primary screen (AID 1147).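 Also: signal reflects streptavidin binding to arrayed compounds as a control protein.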 The note with it: higher = more signal.
A short description of test [16]: probe aInhba binding on compound microarray – biochemical, small-molecule microarray, 635/667 nm fluorescence, primary screen (AID 1148).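 Also: score merges 667nm spot fluorescence with signal-to-noise for antibody binding to printed compounds.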 Conditions: higher = more signal.
Test [17] has as its target Torsin-1A (Homo sapiens) (UniProt O14656). Description: TOR1A wild-type binding on microarray – cell lysate, small-molecule microarray, lysate, 635/667 nm, primary screen (AID 1149). Conditions: COS7 hTOR1A-WT lysate, 635 nm fluorescence, higher = more signal.
For test [18] the target is unchanged. Description: torsin A mutant lysate binding on microarrays – cell lysate, small-molecule microarray, COS7 lysate, 635/667 nm fluorescence, primary screen (AID 1150).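 Also: score pools 667 nm emission and signal to noise measuring lysate protein binding.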 Conditions: COS7 hTOR1A mutant lysate, 635 nm fluorescence, higher = more signal.
The test system of test [19] is Sonic hedgehog protein (Shh). Description: Sonic hedgehog microarray binding compounds – biochemical, small-molecule microarray, 635/667 nm fluorescence, primary screen (AID 1151).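 Also: Shh protein binding to compounds spotted on small-molecule microarray slides; score combines spot fluorescence intensity with signal-to-noise across triplicate slides.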 Conditions: 635 nm fluorescence, higher = more signal.

Calls of active or inactive are those of the source. Unless noted, no rule for the calls is given here.

Streptavidin (Streptomyces avidinii), sequence (P22629 whole entry, looked up): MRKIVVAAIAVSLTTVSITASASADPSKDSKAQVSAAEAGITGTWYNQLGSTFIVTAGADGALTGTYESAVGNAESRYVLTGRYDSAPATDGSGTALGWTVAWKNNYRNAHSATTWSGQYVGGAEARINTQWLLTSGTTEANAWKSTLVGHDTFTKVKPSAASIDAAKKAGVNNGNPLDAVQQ
Focal adhesion kinase 1 (Homo sapiens), sequence (Q05397 whole entry, looked up): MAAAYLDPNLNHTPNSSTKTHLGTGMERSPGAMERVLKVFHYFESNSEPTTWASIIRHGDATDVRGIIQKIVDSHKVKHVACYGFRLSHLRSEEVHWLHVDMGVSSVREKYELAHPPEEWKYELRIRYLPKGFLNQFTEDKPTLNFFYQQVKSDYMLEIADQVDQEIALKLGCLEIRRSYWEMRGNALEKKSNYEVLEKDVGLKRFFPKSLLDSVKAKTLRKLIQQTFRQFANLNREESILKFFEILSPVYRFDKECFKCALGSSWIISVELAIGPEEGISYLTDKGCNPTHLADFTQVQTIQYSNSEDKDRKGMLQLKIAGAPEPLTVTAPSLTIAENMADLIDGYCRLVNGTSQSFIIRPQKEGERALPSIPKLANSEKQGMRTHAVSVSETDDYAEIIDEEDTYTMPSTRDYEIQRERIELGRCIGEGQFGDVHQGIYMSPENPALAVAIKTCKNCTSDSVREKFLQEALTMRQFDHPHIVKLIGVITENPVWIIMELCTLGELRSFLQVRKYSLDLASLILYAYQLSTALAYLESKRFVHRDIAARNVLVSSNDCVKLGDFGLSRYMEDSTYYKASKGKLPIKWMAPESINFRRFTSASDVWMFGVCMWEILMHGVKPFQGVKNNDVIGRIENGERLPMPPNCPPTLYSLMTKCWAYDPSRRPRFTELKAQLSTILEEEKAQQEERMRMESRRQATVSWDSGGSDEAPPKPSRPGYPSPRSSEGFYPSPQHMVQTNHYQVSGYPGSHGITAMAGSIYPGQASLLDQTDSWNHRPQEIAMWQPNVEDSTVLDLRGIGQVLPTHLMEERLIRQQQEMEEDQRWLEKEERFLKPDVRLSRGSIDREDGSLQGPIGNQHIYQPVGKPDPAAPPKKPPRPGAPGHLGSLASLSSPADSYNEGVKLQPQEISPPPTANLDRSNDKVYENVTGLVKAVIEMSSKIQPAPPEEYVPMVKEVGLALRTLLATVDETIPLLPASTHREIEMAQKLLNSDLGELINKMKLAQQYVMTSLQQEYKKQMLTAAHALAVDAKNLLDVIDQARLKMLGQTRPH
Follistatin (Homo sapiens), sequence (P19883 whole entry, looked up): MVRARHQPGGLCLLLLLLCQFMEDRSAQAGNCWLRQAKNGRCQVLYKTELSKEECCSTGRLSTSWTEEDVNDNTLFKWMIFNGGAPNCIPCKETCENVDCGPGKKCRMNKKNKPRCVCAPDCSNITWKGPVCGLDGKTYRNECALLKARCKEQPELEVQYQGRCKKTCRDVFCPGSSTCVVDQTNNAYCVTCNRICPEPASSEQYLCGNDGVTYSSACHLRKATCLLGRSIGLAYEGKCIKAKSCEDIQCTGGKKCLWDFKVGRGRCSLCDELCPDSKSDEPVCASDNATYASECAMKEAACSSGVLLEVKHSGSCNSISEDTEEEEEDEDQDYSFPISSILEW
Torsin-1A (Homo sapiens), sequence (O14656 whole entry, looked up): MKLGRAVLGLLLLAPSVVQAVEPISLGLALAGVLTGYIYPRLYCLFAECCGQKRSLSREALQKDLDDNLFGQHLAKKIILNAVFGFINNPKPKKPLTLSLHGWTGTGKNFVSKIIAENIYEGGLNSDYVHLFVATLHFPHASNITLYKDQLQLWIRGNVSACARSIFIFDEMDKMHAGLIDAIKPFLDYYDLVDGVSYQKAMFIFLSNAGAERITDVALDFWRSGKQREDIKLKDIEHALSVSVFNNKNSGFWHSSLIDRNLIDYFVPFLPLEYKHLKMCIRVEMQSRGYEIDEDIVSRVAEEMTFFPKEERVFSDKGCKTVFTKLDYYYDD
Fibroblast growth factor 2 (Homo sapiens), sequence (P09038 whole entry, looked up): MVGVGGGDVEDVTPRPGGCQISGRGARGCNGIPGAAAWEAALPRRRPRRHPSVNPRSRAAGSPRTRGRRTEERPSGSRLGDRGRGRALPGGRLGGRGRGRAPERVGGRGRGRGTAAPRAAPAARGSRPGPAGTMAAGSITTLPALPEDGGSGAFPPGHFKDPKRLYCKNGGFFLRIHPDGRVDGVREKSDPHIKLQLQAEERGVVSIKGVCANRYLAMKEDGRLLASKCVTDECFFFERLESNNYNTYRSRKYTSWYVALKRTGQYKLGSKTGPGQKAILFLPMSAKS
Luciferin 4-monooxygenase (Photinus pyralis), sequence (P08659 whole entry, looked up): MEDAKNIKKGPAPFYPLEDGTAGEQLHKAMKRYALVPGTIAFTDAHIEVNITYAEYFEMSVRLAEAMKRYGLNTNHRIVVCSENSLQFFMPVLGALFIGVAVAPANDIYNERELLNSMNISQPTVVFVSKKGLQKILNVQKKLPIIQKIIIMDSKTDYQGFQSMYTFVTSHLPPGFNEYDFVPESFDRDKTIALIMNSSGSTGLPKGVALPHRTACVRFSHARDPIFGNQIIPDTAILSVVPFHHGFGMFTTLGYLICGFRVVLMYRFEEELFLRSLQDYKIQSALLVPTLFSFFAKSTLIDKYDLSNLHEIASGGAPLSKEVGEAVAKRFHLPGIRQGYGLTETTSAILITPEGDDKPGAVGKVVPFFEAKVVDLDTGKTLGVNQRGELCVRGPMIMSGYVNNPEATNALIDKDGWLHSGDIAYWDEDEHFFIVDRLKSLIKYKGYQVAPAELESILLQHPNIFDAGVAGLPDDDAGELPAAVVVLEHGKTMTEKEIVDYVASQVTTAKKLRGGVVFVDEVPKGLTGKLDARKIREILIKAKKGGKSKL

Regarding `C=C(/C=C\CNS(=O)(=O)c1ccc(C)cc1)[C@H](O)[C@H]1CCCN1S(=O)(=O)c1ccccc1[N+](=O)[O-]`, the composite z-score was 0.721 in test [1]; 0.427 in test [2]; 0.445 in test [3]; 0.191 in test [4]; 0.216 in [5]; 0.272 in test [6]. The composite z-score was 0.177 in the test with Lefty1; 0.878 in test [8]; 0.0313 in test [10]; -0.0435 in [15]; -0.0986 in test [16]; 0.345 with Torsin-1A (Homo sapiens) [17]. The composite z-score in the test with Torsin-1A (Homo sapiens) [18] was -0.0414; in test [19], 0.17. In addition, the z-score was -0.321 in test [7]; -1.1 (inactive) in [9]; -4.19 (inactive) in test [11]; 0.227 (inactive) in test [12]; 13 (active) in test [13]; 0.121 (inactive) in test [14].

Take `CCCCC(=C=CC[C@H](O)c1cccc(OCCO)c1)C[C@H](O)c1cc(Cl)cc(Cl)c1O`: the composite z-score is 0.172 in [1]; 0.559 in test [2]; -0.0043 in test [3]; 0.489 in test [4]; 1.11 in [5]; 0.272 in test [6]. The composite z-score is 1.46 in the test with Lefty1; 0.749 in [8]; 0.252 in test [10]; 0.428 in test [15]; -0.0675 in [16]; 0.437 with Torsin-1A (Homo sapiens) [17]. Also, the composite z-score with Torsin-1A (Homo sapiens) [18] stood at 0.906; in test [19], 1.84. In addition, the z-score in [7] was 0.691; in test [9], -0.677 (inactive); in test [11], -0.705 (inactive); in [12], -0.915 (inactive); in test [13], 1.66 (inactive); in test [14], 0.0904 (inactive).

Turning to `NCCCCCCNC(=O)[C@@H]1C[C@@H]2C(=O)NCC(=O)N2[C@@H]1c1cccc(OCCO)c1`, the composite z-score was -0.207 in test [1]; 1.23 in test [2]; 1.36 in test [3]; 0.416 in test [4]; 1.46 in [5]; 1.6 in test [6]. For the same compound, the composite z-score was 1.52 in the test with Lefty1; 0.917 in test [8]; 0.729 in [10]; 1.03 in [15]; -0.0624 in test [16]; 1.56 in the test with Torsin-1A (Homo sapiens) [17]. For the same compound, the composite z-score in the test with Torsin-1A (Homo sapiens) [18] was 2.08; in [19], 1.31. For the same compound, the z-score is 1.21 in test [7]; -1.66 (inactive) in test [9]; -0.271 (inactive) in [11]; -0.584 (inactive) in test [12]; 0.0205 (inactive) in test [13]; -0.19 (inactive) in test [14].

Consider `CCOC(=O)C[C@H]1[C@H](OC(=O)c2ccc(-c3ccccc3)cc2)[C@@H](NC(=O)C2CCCCC2)c2cc(OCCCO)ccc2N1C(=O)Cc1ccc(OC)cc1`, for which the composite z-score in test [1] was found to be 0.132; in test [2], 0.365; in test [3], 0.106; in [4], 0.267; in [5], 0.2; in [6], 0.345. The composite z-score in the test with Lefty1 was 0.867; in test [8], 0.229; in [10], -0.12; in [15], 0.226; in test [16], -0.0259; in the test with Torsin-1A (Homo sapiens) [17], 0.061. In addition, the composite z-score was determined as 0.391 with Torsin-1A (Homo sapiens) [18] and 0.106 in test [19]. In addition, the z-score in [7] is 0.47; in test [9], 0.347 (inactive); in [11], -0.137 (inactive); in test [12] it was -0.105 (inactive); in test [13], -0.155 (inactive); in test [14], -0.185 (inactive).

Take `COc1ccc([Si](C)(C)[C@H]2[C@H](CC(=O)N3CCC[C@H]3CO)O[C@@]3(C(=O)N(C)c4ccccc43)[C@@H]2C)cc1`: the composite z-score in test [1] is 1.86; in test [2], 0.0098; in test [3], -0.0086; in [4] it was 0.509; in test [5] it was 1.53; in [6], 0.798. The composite z-score is 1.16 in the test with Lefty1; 0.051 in [8]; -0.0653 in test [10]; -0.28 in [15]; 0.152 in test [16]; 1.52 with Torsin-1A (Homo sapiens) [17]. For the same compound, the composite z-score came to 0.732 with Torsin-1A (Homo sapiens) [18] and 1.54 in test [19]. The z-score in [7] is -0.151; in [9] it was 0.229 (inactive); in [11], 0.191 (inactive); in test [12], -0.0357 (inactive); in [13], 1.2 (inactive); in test [14] it was 1.33 (inactive).

Turning to `COc1cccc(C)c1NC(=O)O[C@H]1[C@H](OC(=O)Nc2ccc3c(c2)OCO3)[C@H](OC(=O)Nc2ccc3c(c2)OCO3)[C@@H](OC)O[C@@H]1CO`, the composite z-score came to 1.61 in [1]; 1.27 in test [2]; 0.197 in [3]; 0.993 in test [4]; 1.3 in test [5]; 0.662 in test [6]. Further, the composite z-score in the test on Lefty1 is 0.802; in [8], 0.7; in test [10], 0.469; in [15], 1.2; in test [16], 0.226; with Torsin-1A (Homo sapiens) [17] it was -0.148. Moreover, the values for the composite z-score (in the test with Torsin-1A (Homo sapiens) [18]; in test [19]) were 0.533 and 2.02, respectively. Moreover, the z-score in test [7] is 0.123; in [9], -6.86 (inactive); in test [11] it was -2.59 (inactive); in test [12], 1.05 (inactive); in [13], 0.558 (inactive); in [14], -1.04 (inactive).

For the origin of these results see PubChem BioAssay.
